# Assay outcomes deposited in PubChem by ICCB-Longwood Screening Facility, Harvard Medical School.
# Rows were chosen to be rich in hits. Some 1.4% of all compounds tested hit in one or more screens of this group.
# Polio RdRp inh = inhibitors of poliovirus RNA polymerase binding and polymerization | % elongation, % (compound at 16.7 µg/mL) | P03300 | poliovirus polymerase elongation, fluorescence polarization; hits give low values | hit rate 0.66% among 150,000; in the data active = % elongation below about 90%
# Mtb MenB inh = Mtb MenB enzyme inhibition; hit rate 0.43% among 100,000; inhibition, % (test concentration not listed); AID 540299; P9WNP5; MenB enzyme assay, absorbance read-out; in the data active = inhibition above about 21%, passing the limit was not always enough
# Target sequence (P9WNP5 whole entry, looked up): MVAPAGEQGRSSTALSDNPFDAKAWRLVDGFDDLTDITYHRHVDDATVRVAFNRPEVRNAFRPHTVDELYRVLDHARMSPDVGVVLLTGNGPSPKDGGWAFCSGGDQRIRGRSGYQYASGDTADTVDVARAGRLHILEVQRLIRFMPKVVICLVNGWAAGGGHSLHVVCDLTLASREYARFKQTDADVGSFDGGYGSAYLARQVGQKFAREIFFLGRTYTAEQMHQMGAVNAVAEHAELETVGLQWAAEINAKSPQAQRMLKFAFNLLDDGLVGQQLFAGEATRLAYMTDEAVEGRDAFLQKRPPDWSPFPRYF
# MbtI inh = inhibitors of Mycobacterium tuberculosis siderophore enzyme MbtI; purified MbtI enzyme, fluorescence intensity read-out; hit rate 0.89% among 100,000; P9WFX0; inhibition, % (concentration not given with the values); AID 493033; in the data active = inhibition mostly above about 56%, no sharp cut-off; inactive = mostly below about 77%
# Starred values were filed as active, the others as inactive; i = inactive; nt = not tested or not shown; ! = a repeat was not active.
SMILES,Polio RdRp inh,Mtb MenB inh,MbtI inh
O=C1C=CC(=O)c2c(O)cccc21,87.0*!,7.3,-20.6
CCn1c(SCC(=O)Nc2ccc(OC)cc2)nnc1C1CC1,101.0,13.2,-6.1
Cc1cc2c(cc1S(=O)(=O)N1CCN(C3CCCCC3)CC1)n(C)c(=O)c(=O)n2C,102.0,-5.4,-22.4
C#CCn1c(-c2nonc2N)nc2ccccc21,100.0,-39.6,-11.2
O=C(O)C1(c2ccccc2)CC1,98.0,11.9,1.5
COC(=O)c1ccc(OCC#N)cc1,98.0,nt,0.2
Cc1c(C)c(NC(=O)/C=C/C(=O)O)c(C)c(C)c1NC(=O)/C=C/C(=O)O,103.0,10.3,60.0*
Cc1ccc(N2CCN(C(=O)c3cnn(-c4ccc(C)c(C)c4)c3C3CCNCC3)CC2)c(C)c1,74.0*,nt,nt
Cc1ccc(S(=O)(=O)c2nc(S(C)(=O)=O)sc2N2CCCC2)cc1,104.0,-18.3,-8.4
CCC(CC)C(=O)OCc1csc(Nc2ccccc2)n1,102.0,-22.6,3.5
CCC(C)N1CCN(Cc2cc(OC)c(OC)cc2OC)CC1 (centres undefined),102.0,36.5*,3.8
O=C1COc2ccc(C(=O)CSC(=S)N3CCCC3)cc2N1,81.0*,-49.4,88.5
O=c1cc(-c2ccccc2)sc(=O)[nH]1,108.0,4.8,nt
Cc1cccc(OCc2nnc(SCC(=O)C34CC5CC(CC(C5)C3)C4)o2)c1,102.0,-30.6,-7.6
Cc1c(C)c2c(=O)n(-c3ccccc3)[nH]c2[nH]c1=O,nt,nt,65.8*
CCC(C)NC(=O)c1nc2c(nnn2Cc2ccccc2Cl)c(=O)[nH]1 (centres undefined),104.0,-12.2,-1.2
COc1ccc(OC)c(NC(=O)c2oc3ccccc3c2NC(=O)CC(C)(C)C)c1,101.0,-1.5,11.3
CCn1cc(C(=O)N2CCN(c3ccccc3)CC2)c(=O)c2cc(S(=O)(=O)N(C)C3CCCCC3)ccc21,68.0*,nt,nt
CCCn1c(=S)[nH]c2c1c(=O)[nH]c(=O)n2C,103.0,-1.0,77.0
Nc1nonc1C(=O)NN=c1c(=O)c2ccccc2c1=O,47.0*,i,-26.4
O=C(CN1CCc2sccc2C1c1cccs1)N1CCC(c2ccccc2)=N1 (centres undefined),100.0,-27.4,4.3
O=C1OC2(CCCCC2)OC(=O)C1=Cc1ccc(-c2ccc(C(=O)O)cc2)o1,105.0,-41.2,115.5
Cn1cc(NC(=O)Nc2ccccc2F)c2ccccc2c1=O,84.0*,-8.4,-31.5
NCCN1C(=O)C2C3c4ccccc4C(c4ccccc43)C2C1=O (centres undefined),103.0,0.2,-5.5
CC(C)n1cn[nH]c1=S,96.0,-23.5,59.2*
SMILES,Polio RdRp inh,Mtb MenB inh,MbtI inh
CCOc1cc(C(=S)N2CCOCC2)ccc1OC,65.0*,-21.3,nt
Nc1ccc2c(c1)ncn2C1CCCCC1,85.0*,-10.1,89.7
O=C1CCCC2=C1C(c1cccs1)C1C(=O)c3ccccc3C1=N2 (centres undefined),72.0*,-14.6,nt
CCc1c(C)sc(NC(=O)c2cc(-c3ccccc3)on2)c1C#N,83.0*,-11.4,nt
CC1Sc2ccc(C(=O)NCc3ccccn3)cc2NC1=O (centres undefined),87.0*,-42.0,86.8*
CCN(CCCN1C(=O)CSC1c1ccc(OC(F)F)c(OC)c1)c1ccccc1 (centres undefined),98.0,-19.7,7.2
CN1/C(=N\O)c2cccc3cccc1c23,96.0,-70.4,81.4*
N#Cc1ccc(OCC(=O)N2CCCC2)cc1,101.0,nt,-9.9
CCN(CC)S(=O)(=O)c1cccc(C2=N/C(=C\c3c(C)nn(-c4ccccc4)c3N3CCCC3)C(=O)O2)c1,166.0,-10.5,-2.1
O=C(CSc1ncn(-c2ccccc2)n1)NC1CCCCC1,102.0,13.6,3.8
CC1Cc2ccccc2N1C(=O)CCS(=O)(=O)c1ccc2c(c1)CCN2C(=O)C1CC1 (centres undefined),102.0,6.7,-16.4
O=c1c2ccccc2n2c(-c3ccc(Cl)cc3)nnc2n1CCc1ccccc1,74.0*,nt,nt
Cc1c(C(=O)O)sc(=S)n1-c1ccccc1,100.0,0.2,17.1
COc1ccc(/C=C(\C#N)C(=O)C(C)(C)C)cc1,98.0,-39.5,-17.0
CCOc1ccc(NC(=S)N2CC(O)CC2C(N)=O)cc1 (centres undefined),103.0,2.1,13.1
O=C(O)CCCC(=O)Nc1ccc(C(=O)N2CCCCC2)cc1,102.0,33.3*,-1.6
COc1cccc(N2CC(NC(=O)/C=C\c3ccc4c(c3)OCO4)CC2=O)c1 (centres undefined),81.0*,nt,nt
C=CCN1C(=O)/C(=C\c2ccc(OC(=O)c3ccco3)c(OC)c2)SC1=S,105.0,-37.3,-9.3
O=C(COC(=O)c1ccccc1)NCC1CCCO1 (centres undefined),103.0,nt,-7.1
COC(=O)C1(C(C)C)NC(c2ccccc2OC)C2C(=O)N(C)C(=O)C21 (centres undefined),102.0,27.1*,-6.7
Oc1c(C(c2cccs2)N2CCCCC2)ccc2cccnc12 (centres undefined),135.0,-75.6,97.1*
CCCN(CCC)C(=O)Cn1c(=O)n(CCCC(=O)NCc2ccc(C)cc2)c(=O)c2ccccc21,103.0,-0.8,-4.6
COc1ccc(C=C2C(=O)NC(=O)NC2=O)cc1,103.0,-41.8,27.1
CCOC(=O)c1c(-c2ccc(C)cc2)csc1NC(=O)c1cc(-c2ccc(C)c(F)c2)on1,111.0,nt,nt
Cc1nc2sccn2c(=O)c1S(=O)(=O)Nc1ccc(N2CCC(C)CC2)cc1,105.0,-6.2,-10.9
SMILES,Polio RdRp inh,Mtb MenB inh,MbtI inh
O=C(NCc1ccccc1)c1ccco1,103.0,-18.0,-18.1
O=C(O)c1cccnc1SC1CC(=O)N(C2CCCC2)C1=O (centres undefined),99.0,-0.1,-4.0
CC(OC(=O)c1ccccc1NCc1ccco1)C(=O)Nc1ccc2c(c1)OCO2 (centres undefined),104.0,-25.6,-53.3
O=C(c1cnc2cc3c(cc2c1)OCCO3)c1ccccc1O,107.0,-11.8,-9.0
CC1(C)CC(=O)C(C2(O)C(=O)c3ccccc3C2=O)C(=O)C1,nt,nt,-11.8
CCCCn1c(=O)n(Cc2cc(=O)n3ccsc3n2)c(=O)c2c1ncn2Cc1ccco1,101.0,-8.6,-3.4
CCCCn1c(NC(=O)c2ccc(Br)o2)c(S(=O)(=O)c2ccc(C)cc2)c2nc3ccccc3nc21,109.0,-13.3,-5.2
CCOC(=O)c1c(NC(=O)c2cc(-c3ccc(Br)cc3)on2)sc(C(C)=O)c1C,102.0,nt,nt
CCOC(=O)N1CCN(C(=O)CCc2nc3cc(Cl)ccc3n(Cc3ccccc3)c2=O)CC1,111.0,-23.1,-0.5
Cc1ccc2[nH]c(=O)c3cc(C(=O)NCCN4CCN(c5ccccc5F)CC4)sc3c2c1,98.0,-18.3,10.4
NNC(=O)C1CCS(=O)(=O)C1 (centres undefined),105.0,-5.1,-1.9
CCCn1c(=NC(=O)c2ccccc2)c(C#N)cc2c(=O)n3cccc(C)c3nc21,102.0,-15.2,23.8
O=C(NC1CCCCCC1)c1ccccc1,102.0,16.5,0.5
CCOc1ccc(CC(=O)Nc2ccc3c(c2)N(C)C(=O)c2ccccc2S3)cc1OCC,105.0,nt,nt
Cc1nnc(SCC(=O)N2CCCC2)s1,103.0,-24.8,-3.0
O=C(CO/N=C/c1ccco1)NCc1ccccc1,110.0,7.5,51.1*
O=C1CNC(=O)N1Cc1ccc(F)cc1,99.0,34.3*,1.5
CCN(CC)CCc1nnc(NC(=O)c2ccccc2)s1,104.0,-13.5,18.8
Cc1cccc(NNC(=O)C2CCCCC2)c1,105.0,-3.4,-2.3
CS(=O)(=O)c1ccc2nc(NC(=O)C3CCCC3)sc2c1,101.0,-28.9,-9.0
